Source: ChEMBL document CHEMBL3433997, “St. Jude Leishmania screening dataset” (2016)
Where “and” joins values, the source holds several entries; their conditions need not be identical. Identical values can stand only once.

Each compound was assayed against Solute carrier family 2, facilitated glucose transporter member 1 (Homo sapiens) (UniProt P11166) (assay: ST_JUDE_LEISH: Cytotoxicity at 2uM final concentration against transgenic Leishmania Mexicana promastigotes LmGLUT1 that are glucose transport deficient and complemented with the human glucose transporter GLUT1. Activity is measured by DNA content using SYBR green in vitro).
Format: functional

Sequence of Solute carrier family 2, facilitated glucose transporter member 1 (Homo sapiens) (P11166 whole entry): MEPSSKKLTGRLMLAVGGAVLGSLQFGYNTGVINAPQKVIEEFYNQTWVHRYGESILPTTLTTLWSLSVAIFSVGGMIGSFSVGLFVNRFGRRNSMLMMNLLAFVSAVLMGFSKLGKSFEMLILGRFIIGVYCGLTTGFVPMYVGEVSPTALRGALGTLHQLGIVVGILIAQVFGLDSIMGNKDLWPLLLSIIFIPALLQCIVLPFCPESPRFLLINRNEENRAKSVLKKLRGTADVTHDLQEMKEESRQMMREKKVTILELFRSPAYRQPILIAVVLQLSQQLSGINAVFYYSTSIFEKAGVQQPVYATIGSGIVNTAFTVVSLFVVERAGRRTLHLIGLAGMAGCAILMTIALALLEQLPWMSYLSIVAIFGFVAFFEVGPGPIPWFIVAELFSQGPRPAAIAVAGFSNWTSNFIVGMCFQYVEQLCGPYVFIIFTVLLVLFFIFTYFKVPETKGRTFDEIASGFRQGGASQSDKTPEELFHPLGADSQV

Row | Structure (SMILES) | inhibition
1 | COc1ccc(-c2cnc(N)c(-c3ccc(C(N)=O)cc3)c2)cc1OC | 3.97%
2 | CCOc1ccc(OCC)c(N2CCN(CCCCNC(=O)c3ccc(NC(=O)c4ccc(Cl)cc4)cc3)CC2)c1 | 3.44%
3 | COc1ccc(NCCCNc2ccnc3ccccc23)cc1 | 5.01%
4 | COc1ccc(CCNC(C)Cc2ccc(C(=O)Nc3ccc(CC(C)NCCc4cccc(Cl)c4)cc3)cc2)cc1 (stereo not given) | 3.92%
5 | Cn1cc(C(=O)Nc2cccc(-c3cccc(-c4nc5cc(F)ccc5[nH]4)c3)c2)n(C)c1=O | 8.03%
6 | COc1ccc2c(c1)CC(C)(C)NC2CCCCCCCCC1NC(C)(C)Cc2cc(OC)ccc21 (stereo not given) | 2.26%
7 | O=C(NCC1CCN(Cc2ccc3c(c2)OCCO3)C1)c1cc(-c2cccc(C(F)(F)F)c2)cs1 (stereo not given) | -2.67%
8 | Nc1nc(N)c2c(ccc3nn(S(=O)(=O)N4CCCC4)cc32)n1 | 4.35%
9 | Cc1cc(Nc2ncc3c(n2)N(C2CCC2)CC3)ccc1N1CCN(C)CC1 | 0.65%
10 | COc1ccc(-n2ncc(C(=O)N3CCC4(C3)C(=O)N(c3ccccc3)c3ccccc34)c2C)cc1 (stereo not given) | 1.9%
11 | CC(=O)Nc1ccc(OCCCCCOc2ccc(NC(C)=O)cc2Cl)c(Cl)c1 | 1.91%
12 | Clc1cccc(C=NNc2nc(=Nc3ccccc3)[nH]c(=Nc3ccccc3)[nH]2)c1 | 8.44%
13 | CCC(CC(NCCCCNC(=O)c1ccc(NC(=O)c2ccc(Cl)cc2)cc1)c1ccccc1)c1ccccc1OC (stereo not given) | 1.72% and 1.8%
14 | Cn1cccc1C(=O)C(=O)Nc1cccc(-c2ccc(-c3nc4cc(C(F)(F)F)ccc4[nH]3)cc2)c1 | 4%
15 | CCOc1ccc(C(=O)Nc2nonc2-c2ccc(OC)c(OC)c2)cc1 | -0.49%
16 | Cc1cccc2nc(-c3cccc(-c4cccc(NC(=O)C5CC(=O)Nc6ccccc65)c4)c3)[nH]c12 (stereo not given) | 4.88%
17 | c1cc(CNCCN2CCNCC2)cc(-c2cccc(-c3nc4ccccc4[nH]3)c2)c1 | 1.08%
18 | CC(Oc1cccc(Cl)c1)C(=O)N1CCc2ccccc21 (stereo not given) | -1.29%
19 | CCC(C)(C)NC(=O)C(c1cccc(OC)c1)N(C(=O)CNC(=O)c1cccs1)c1ccc2c(c1)OCCO2 (stereo not given) | 6.74%
20 | CCNc1cc(C(=O)N[C@@H](Cc2ccccc2)[C@H](O)CNC(C)(C)c2cccc(OC)c2)cc(N2CCCC2=O)c1 | 0.14%

Row | Structure (SMILES) | inhibition
21 | Cc1ccc2c(-c3ccc([N+](=O)[O-])o3)cc(C)nc2c1 | 54.3%
22 | CC1(C)NC(N)=NC(=N)N1OCCCOc1c(Cl)cc(Cl)cc1Cl | -1.14%
23 | CCn1c(-c2nonc2N)nc2c(-c3cccc(NC(=O)Nc4ccccc4Cl)c3)ncc(OCCCN)c21 | -1.06%
24 | COc1ccc2nc(C)cc(Nc3ccc(Cl)c(Cl)c3)c2c1 | 7.6%
25 | Cc1nc2nc(N)nc(N)c2c(C)c1Cc1ccccc1Br | 7.5%
26 | O=C(Nc1cccc(-c2ccc(CN3CCCC3)cc2)c1)c1cccc(Cl)c1 | -0.6%
27 | CCN(CCCN1CCCCC1)c1cc(C)nc(Nc2ccc(C)c(Cl)c2)n1 | 3.02%
28 | O=C(CCNc1ccnc(NCCc2ccc(F)cc2)n1)Nc1ccccc1 | 3.86%
29 | Cc1cccc2nc(-c3cccc(-c4ccc(NC(=O)c5c[nH]cn5)cc4)c3)[nH]c12 | -0.79%
30 | O=C(c1ccc([N+](=O)[O-])o1)N1CCN(c2ccccc2)CC1 | 3.6%
31 | Nc1ccc2[nH]cc(C3CCN(CC4CCC(NC(=O)/C=C/c5ccccc5Cl)CC4)CC3)c2n1 (stereo not given) | 3.23%
32 | CN1CCN(CCCN(Cc2csc(-c3ccc(CNCc4ccccc4)cc3)n2)C(=O)Nc2cc(Cl)cc(Cl)c2)CC1 | 9.09%
33 | CC(=O)C1=NN(c2ccc(Cl)cc2)C(c2cccs2)N1c1ccccc1 (stereo not given) | 1.62%
34 | COc1ccccc1Cn1ccnc1SCC(=O)Nc1cccc(C(F)(F)F)c1 | 0.58%
35 | COc1ccc(N2CCN(CCCCNC(=O)c3ccc(NC(=O)c4cc(C(F)(F)F)cc(C(F)(F)F)c4)cc3)CC2)c(OC)c1 | 1.62%
36 | Cc1cc(N)cc2nc(-c3ccc(N)cc3)[nH]c12 | 3.09%
37 | CN(C)CCCOc1ccc(-c2csc(NC(=N)NCc3ccccc3)n2)cc1 | 1.32%
38 | c1ccc(-c2cc(NCCNc3cc(-c4ccccc4)nc4ccccc34)c3ccccc3n2)cc1 | -1.99%
39 | Nc1nc(O)c2cc(CN(C=O)c3ccc(C(=O)N[C@@H](CCC(=O)O)C(=O)O)cc3)ccc2n1 | 6.36%
40 | COC(=O)COc1cc(C(=O)NCCCCN2CCC(c3ccc4c(c3OC)CCCC4)CC2)ccc1-c1ccc(Cl)cc1 | 3.39%
